Laboratory results: PubChem BioAssay (NCI)
The panel holds about 83,000 compounds, 20% with a hit somewhere; the sample as a whole holds those more often.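 96-well plates, one dose, 48 hours. Percent growth reported; active if below 10.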 Calls of active or inactive are those of the source.

Tests used:
Assay in all cases: NCI-60 one-dose screen, 48 h (100 = growth as untreated, 0 = no growth, -100 = all killed)
Conditions in all cases: 10 µM unless noted
DU-145 prostate = system: DU-145 prostate
K-562 leukemia = system: K-562 leukemia
MALME-3M melanoma = system: MALME-3M melanoma
MDA-MB-231 breast = system: MDA-MB-231 breast
RXF 393 renal = system: RXF 393 renal
SF-268 CNS = system: SF-268 CNS
SF-295 CNS = system: SF-295 CNS
SF-539 CNS = system: SF-539 CNS
UACC-257 melanoma = system: UACC-257 melanoma
M14 melanoma = system: M14 melanoma

Measured: growth

CC(=O)[C@H]1CC[C@H]2[C@@H]3CC[C@H]4C[C@H](N)CC[C@]4(C)[C@H]3CC[C@]12C
inactive: DU-145 prostate 92.2% | K-562 leukemia 56% | MALME-3M melanoma 82.9% | MDA-MB-231 breast 72.7% | RXF 393 renal 66.8% | SF-268 CNS 92% | SF-295 CNS 99.6% | SF-539 CNS 84.6% | UACC-257 melanoma 55.2% | M14 melanoma 68.3%

Cn1cc(C=O)c2nccnc21
inactive: DU-145 prostate 118% | K-562 leukemia 101% | MALME-3M melanoma 106% | MDA-MB-231 breast 111% | RXF 393 renal 112% | SF-268 CNS 123% | SF-295 CNS 101% | SF-539 CNS 108% | UACC-257 melanoma 102% | M14 melanoma 120%

C/C1=C/C(=O)O[C@@H]2C[C@@H](CC[C@H](C)/C=C\C=C\CC1)O[C@@](O)([C@@H]1CSC(=O)N1CO)C2
active: RXF 393 renal -35.4% | SF-268 CNS -37.7% | SF-539 CNS -3.61%
inactive: DU-145 prostate 22.9% | K-562 leukemia 22.2% | MALME-3M melanoma 14% | MDA-MB-231 breast 13.7% | SF-295 CNS 13.5% | UACC-257 melanoma 13.9% | M14 melanoma 34.5%

CC(=O)OC1CCC2(C)C(CCC3C2CC(=O)C2(C)C3CC(Sc3ccc(N(CCCl)CCCl)cc3)C2C(C)=O)C1 (stereo not given)
inactive: DU-145 prostate 100% | MALME-3M melanoma 139% | MDA-MB-231 breast 85.6% | RXF 393 renal 107% | SF-268 CNS 85.9% | SF-295 CNS 67.6% | SF-539 CNS 13.7% | UACC-257 melanoma 90.3% | M14 melanoma 81%
active: K-562 leukemia 7.43%

O=C1CNC(c2ccccc2)c2cc(Cl)ccc2N1 (stereo not given)
inactive: DU-145 prostate 100% | K-562 leukemia 93.8% | MALME-3M melanoma 90.6% | MDA-MB-231 breast 94.9% | RXF 393 renal 99.2% | SF-268 CNS 98.7% | SF-295 CNS 103% | SF-539 CNS 104% | UACC-257 melanoma 94.9% | M14 melanoma 99.4%

O=[N+]([O-])c1cnc[nH]1
inactive: DU-145 prostate 116% | K-562 leukemia 123% | MALME-3M melanoma 112% | MDA-MB-231 breast 101% | RXF 393 renal 128% | SF-268 CNS 106% | SF-295 CNS 104% | SF-539 CNS 110% | UACC-257 melanoma 103% | M14 melanoma 119%

COc1ccc(Nc2ccnc3cc(Cl)ccc23)cc1CN(CCCl)CCCl
active: DU-145 prostate -26.4% | K-562 leukemia 0.691% | MALME-3M melanoma -85.3% | MDA-MB-231 breast 0.96% | RXF 393 renal -72.3% | SF-268 CNS -29.3% | SF-295 CNS -24.8% | SF-539 CNS -75.8% | UACC-257 melanoma -39.1% | M14 melanoma -58.4%

COC(=O)[C@@]1(C)CC[C@]2(C)CC[C@]3(C)C4=CC(=O)c5c(cc(O)c(O)c5C)[C@]4(C)CC[C@@]3(C)[C@@H]2C1
inactive: DU-145 prostate 67.1% | K-562 leukemia 49% | MALME-3M melanoma 106% | MDA-MB-231 breast 61.4% | RXF 393 renal 85% | SF-268 CNS 61.7% | SF-295 CNS 49.8% | SF-539 CNS 78% | UACC-257 melanoma 41.9% | M14 melanoma 66.4%

C/C(=C\c1ccn(-c2ccccc2N)n1)[C@@H]1C[C@@H]2O[C@]2(C)CCC[C@H](C)[C@H](O)[C@@H](C)C(=O)C(C)(C)[C@@H](O)CC(=O)O1
inactive: K-562 leukemia 14.6% | MALME-3M melanoma 41.7% | MDA-MB-231 breast 21.9% | SF-268 CNS 30.3% | SF-295 CNS 13.8% | UACC-257 melanoma 62.3%
active: DU-145 prostate -17.8% | RXF 393 renal -3.76% | SF-539 CNS -12% | M14 melanoma 2.49%

CCOC(=O)[C@@H](C)C[C@H](Cc1ccccc1)NC(=O)c1csc([C@@H](C[C@H](C(C)C)N(C)C(=O)[C@@H](NC(=O)[C@H]2CCCCN2C)C(C)(C)C)OC(C)=O)n1
inactive: MALME-3M melanoma 62.4% | RXF 393 renal 23.8% | SF-268 CNS 24.9% | UACC-257 melanoma 41.7%
active: DU-145 prostate 2.47% | K-562 leukemia 5.06% | MDA-MB-231 breast -5.5% | SF-295 CNS -8.4% | SF-539 CNS -13.6% | M14 melanoma -14.6%

O=C(N/N=C/c1ccc(N(CCCl)CCCl)cc1)c1cccc2ccccc12
inactive: DU-145 prostate 85.3% | K-562 leukemia 38.9% | MALME-3M melanoma 84.8% | MDA-MB-231 breast 86.9% | RXF 393 renal 93.3% | SF-268 CNS 77.4% | SF-295 CNS 78.7% | SF-539 CNS 78.6% | UACC-257 melanoma 79.1% | M14 melanoma 51.7%

COc1cc2c(=O)n(C3CCCCCCC3)c3c4cc[nH]c4ncc3c2cc1OC
active: K-562 leukemia 8.73% | SF-539 CNS -0.216%
inactive: DU-145 prostate 62.5% | MALME-3M melanoma 62.6% | MDA-MB-231 breast 42.1% | RXF 393 renal 19.1% | SF-268 CNS 42.4% | SF-295 CNS 33.2% | UACC-257 melanoma 93.8% | M14 melanoma 71.4%

CCCC[C@H](NC(=O)[C@H]1CCCCN1C)C(=O)N(C)[C@H](C[C@@H](OC(C)=O)c1nc(C(=O)N[C@@H](Cc2ccccc2)C[C@H](C)C(=O)OCC)cs1)C(C)C
active: K-562 leukemia 7.31% | MDA-MB-231 breast 5.49% | SF-539 CNS -11.1% | M14 melanoma 1.33%
inactive: DU-145 prostate 16.2% | MALME-3M melanoma 37.4% | RXF 393 renal 28.8% | SF-268 CNS 21.6% | SF-295 CNS 16.9% | UACC-257 melanoma 49.5%

COC(=O)[C@@H](C)C[C@H](Cc1ccccc1)NC(=O)c1csc([C@@H](C[C@H](C(C)C)N(C)C(=O)[C@@H](NC(=O)[C@H]2CCCCN2C)C2CCCCC2)OC(C)=O)n1
active: DU-145 prostate 6.23% | K-562 leukemia -0.636% | MDA-MB-231 breast -3.53% | SF-268 CNS 8.92% | SF-295 CNS -3.03% | SF-539 CNS -22.3% | M14 melanoma -35.1%
inactive: MALME-3M melanoma 56.9% | RXF 393 renal 65.5% | UACC-257 melanoma 48%

CC(=O)OC1C(OC/C2=C/C3[C@@H](C(C)C)CC=C(C)[C@@H]3CC(OC(=O)/C=C/c3cn(C)cn3)[C@]3(C)C=C[C@@]2(O)O3)OCC(O)C1O (stereo not given in full)
inactive: K-562 leukemia 15.7% | MALME-3M melanoma 48.4% | MDA-MB-231 breast 41.8% | SF-268 CNS 45.1% | SF-539 CNS 11.9% | UACC-257 melanoma 60.7%
active: DU-145 prostate -10.2% | RXF 393 renal -20.6% | SF-295 CNS -3.4% | M14 melanoma -35.7%

O=C1CN=C(c2ccc(Cl)cc2)c2sccc2N1
inactive: DU-145 prostate 109% | K-562 leukemia 88.1% | MALME-3M melanoma 97.4% | MDA-MB-231 breast 100% | RXF 393 renal 100% | SF-268 CNS 106% | SF-295 CNS 96.5% | SF-539 CNS 93.4% | UACC-257 melanoma 119% | M14 melanoma 110%

CC1=C(CCCOC(=O)[C@H](N)CC(C)C)C2=C(C)C3(CC3)[C@@](C)(O)C(=O)C2=C1
inactive: DU-145 prostate 11.6% | K-562 leukemia 101% | MDA-MB-231 breast 11.5% | SF-268 CNS 14.6% | UACC-257 melanoma 24.4%
active: MALME-3M melanoma -44.7% | RXF 393 renal -74.7% | SF-295 CNS -5.7% | SF-539 CNS -7.07% | M14 melanoma -33.2%

COC(=O)[C@@H](C)C[C@H](Cc1ccccc1)NC(=O)c1nc([C@@H](C[C@H](C(C)C)N(C)C(=O)[C@@H](NC(=O)[C@H]2CC(=O)CCN2C)C(C)C)OC(C)=O)sc1C(C)C
active: DU-145 prostate -11.3% | MDA-MB-231 breast 6.36% | RXF 393 renal 6.58% | SF-295 CNS -1.71% | SF-539 CNS -18% | M14 melanoma -10.3%
inactive: K-562 leukemia 12.3% | MALME-3M melanoma 44.3% | SF-268 CNS 20% | UACC-257 melanoma 77.6%

CC12CC=CCC1CCC1C2CCC2(C)C(c3ccc(=O)oc3)CCC12O (stereo not given)
active: DU-145 prostate -98% | K-562 leukemia 3.02% | MALME-3M melanoma -51.8% | MDA-MB-231 breast -4.41% | RXF 393 renal -46.5% | SF-268 CNS -62.2% | SF-295 CNS -36.7% | SF-539 CNS -93.7% | UACC-257 melanoma -52.8% | M14 melanoma -28%

CN[C@@]1(c2ccccc2Cl)CCCC[C@@H]1NCC1CCCO1 (stereo not given in full)
inactive: DU-145 prostate 111% | K-562 leukemia 100% | MALME-3M melanoma 95.3% | MDA-MB-231 breast 105% | RXF 393 renal 106% | SF-268 CNS 103% | SF-295 CNS 98.2% | SF-539 CNS 97% | UACC-257 melanoma 96.5% | M14 melanoma 101%

CCC1CN1CCCCN1CC1CC (stereo not given)
inactive: DU-145 prostate 108% | K-562 leukemia 114% | MALME-3M melanoma 91.6% | MDA-MB-231 breast 96.7% | RXF 393 renal 105% | SF-268 CNS 103% | SF-295 CNS 95.3% | SF-539 CNS 100% | UACC-257 melanoma 97% | M14 melanoma 98%
